Bioassay records deposited in PubChem by National Center for Advancing Translational Sciences (NCATS).
TDP1 cell CPT – qHTS for Inhibitors of human tyrosyl-DNA phosphodiesterase 1 (TDP1): qHTS in cells in presence of CPT; chicken DT40 Tdp1-/-;hTDP1 cells + 20 nM CPT, ATP luminescence, 48 h; actives 12% (n = 420,000); Potency, µM (series often up to 46.2 µM), usual class: inhibitors; also: nearly all actives have a fitted effect of over 55% in size
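Chicken DT40 Tdp1-/- cells complemented with human TDP1, 400 cells/well, exposed to compounds plus 20 nM camptothecin for at least 48 h at 37 C; viability read as ATP content by CellTiter-Glo luminescence.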
TDP1 cell noCPT – qHTS for Inhibitors of human tyrosyl-DNA phosphodiesterase 1 (TDP1): qHTS in cells in absence of CPT; actives 15% (n = 420,000); DT40 Tdp1-/- hTDP1 cells, no CPT, ATP luminescence, 48 h; Potency, µM (series often up to 46.2 µM), hits mostly inhibitors; also: nearly all actives have a fitted effect of over 55% in size
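Cells were dispensed at 400 per well, compounds added by pin tool, plates incubated ≥48 hr at 37 °C, then CellTiter-Glo added for 30 min at room temperature before luminescence reading. Line: DT40 Tdp1-/- complemented with hTDP1; camptothecin omitted.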
HT1080 IDH1KD tx – qHTS for induction of synthetic lethality in tumor cells producing 2HG: qHTS for the HT-1080-IDH1KD cell line; HT-1080 IDH1 knockdown viability, ATP luminescence, 48 h; Potency, µM (doses to about 46.1 µM), actives largely listed as cytotoxic; actives 2% (n = 360,000); AID 686971, 2013
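% activity derives from luminescence (CellTiter-Glo), normalised to DMSO and no-cell wells. HT-1080-IDH1KD cells, 750/well, had 48 h compound exposure at 37 °C.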
HT1080-NT tox – qHTS for induction of synthetic lethality in tumor cells producing 2HG: qHTS for the HT-1080-NT fibrosarcoma cell line | actives 1.6% (n = 360,000) | AID 686970, 2013 | Potency, µM (top dose mostly 46.1 µM), most hits filed as cytotoxic | HT-1080-NT fibrosarcoma viability, CellTiter-Glo ATP luminescence, 48 h;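 also: NT is the 2HG producing partner of a matched IDH1 knockdown line; nearly all actives have a fitted effect of over 55% in size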
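Toxicity toward the 2HG-producing NT line was scored as %Activity, normalised to DMSO and no-cell wells, from CellTiter-Glo luminescence after 48 hours' treatment.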
IL1B secr inh – qHTS for Inhibitors of Inflammasome Signaling: IL-1-beta AlphaLISA Primary Screen. activity change, % at 57.5 µM. AID 743279, 2014. THP-1 LPS/ATP IL-1B secretion, AlphaLISA, 16 h; stronger effect = lower value. actives 4.7% (n = 360,000); in the data active = activity change below about -50%; inconclusive = mostly about -30% to -49%
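THP-1 cells pretreated 1 hr with compounds (up to 57.5 uM final), then stimulated with LPS (250 ng/mL final) plus ATP (1.25 mM final); secreted IL-1B measured by AlphaLISA after 16 hr, decreased signal indicating inhibition.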
A number is an active result; 0 = inactive; ? = inconclusive; - = no result shown; [ ] = another dose, or the depositor's remark. A selection: hits, their analogues and other compounds. The true share with any hit is near 19%. Unless noted, calls follow the shape of the dose curve; as a rule, active = well fitted curve in the direction sought with a large enough effect; inconclusive = small, poorly fitted or top-dose-only effect, or another doubt; inactive = no such curve, though single readings can be large; an effect the other way counts as inactive or inconclusive.

SMILES	TDP1 cell CPT	TDP1 cell noCPT	HT1080 IDH1KD tx	HT1080-NT tox	IL1B secr inh
CC(C)C[C@@H](COCc1ccc([N+](=O)[O-])cc1)N1CCN(C(=O)c2ccc(C(F)(F)F)cc2)CCC1=O	?	16µM	?	0	0
Cc1ccc(C)c(Cn2c3ccccc3c3cnn(CC(=O)NCCC4=CCCCC4)c(=O)c32)c1	0	0	-	-	-
O=C(CCC1N=C2c3ccccc3N=C(SCc3ccc(Cl)cc3)N2C1=O)NC1CCCCC1 (configuration not stated)	0	13µM	-	-	-
COc1ccc(C(=O)CC2(O)C(=O)Nc3c(C)cccc32)c(OC)c1OC (configuration not stated)	0	0	-	-	-
COc1cccc(-c2nc(CS(=O)(=O)CC(=O)NCc3ccccc3)c(C)o2)c1	?	?	0	0	0
O=C(CN1C2CCCC1CC(NC(=O)c1ccccc1)C2)Nc1ccccc1C(F)(F)F (configuration not stated)	?	16µM	0	0	0
CS(=O)(=O)Nc1cc(C(=O)N2CCNC(=O)C2)c2c(c1)ncn2CCc1ccccc1	0	0	-	-	-
C(=N\NC(=Nc1ccccc1)c1ccccn1)/c1ccccn1	10.3µM	10.3µM	0	0	0
COc1ccc(C(=O)CSc2ccccc2C(=O)O)cc1	0	0	0	0	0
COc1ccc(Cl)cc1Nc1nc(-c2sc(NC(=O)C(C)(C)C)nc2C)cs1	5.2µM	3.7µM	0	0	0
COc1ccc(/C=N/NC(=O)C(=O)/C=C2\NC3(CCCC3)Cc3ccccc32)cc1	?	?	0	0	0
O=C(CN1CCCCC1)Nc1ccc(NC(=O)c2ccc(Cl)cc2)cc1Cl	13µM	26µM	0	0	0
Cc1oc2ncn(C)c(=O)c2c1C(=O)N1CCN(c2ccccc2)CC1	0	0	-	-	-
C#CCOCCOCCOCCNc1nc(N2CCN(C(=O)[C@H](C)n3cc(CCC(=O)O)nn3)CC2)nc(N2CCN(C(=O)[C@H](Cc3ccc(O)cc3)n3cc(CCO)nn3)CC2)n1	0	0	0	0	0
Cc1csc2c(N3CCN(C(=O)NC(C)(C)C)CC3)ncnc12	15µM	18µM	0	0	0
Cc1ccc(Nc2nc(CSc3nnnn3C)cs2)cc1	0	?	0	0	0
Cc1ccc(S(N)(=O)=O)cc1NC(=O)C(c1ccccc1)c1ccccc1	0	0	0	0	0
O=C(N/C(=C/c1ccc([N+](=O)[O-])cc1)C(=O)N1CCOCC1)c1ccco1	0	0	0	0	0
COc1cc2ccccc2cc1C(=O)OCC(=O)Nc1ccc(Br)cc1	7.94µM	?	-	-	-
N#CCC(=O)Nc1ccc(C(=O)NNC(=S)NC2CCCCC2)cc1	0	0	0	0	0
N#CC(c1ccc(Cl)cc1)(c1ncc(C(F)(F)F)cc1Cl)N1CCOCC1 (configuration not stated)	0	0	0	0	0
COc1ccc(CNC(=O)Nc2nc(C(N)Cc3ccc(F)cc3)cs2)cc1 (configuration not stated)	?	16µM	13µM	?	?
Cc1nc(SCC(=O)N(C)Cc2ccco2)c2c(C)c(C)sc2n1	16µM	?	?	0	0
N#CC1(NC(=O)COC(=O)C23CC4CC(CC(O)(C4)C2)C3)CCCCC1	0	0	0	0	0
O=c1cc2c(n[nH]1)-c1ccccc1CC2	0	0	0	0	0
SMILES	TDP1 cell CPT	TDP1 cell noCPT	HT1080 IDH1KD tx	HT1080-NT tox	IL1B secr inh
Cc1nc2sc(-c3ccccc3)cc2c(=O)n1-n1cccc1	?	?	0	0	-63
COc1ccc(C(CNC(=O)c2oc3ccc(C)cc3c2C)N2CCCCC2)cc1 (configuration not stated)	20.6µM	?	0	0	0
CCOC(=O)c1c(C)[nH]c(C(=O)COC(=O)c2cnccn2)c1C	0	0	0	0	0
O=S(=O)(c1ccc(SCCOc2cccc(Br)c2)nc1)N1CCCC1	0	?	0	0	0
CCCCC1Cc2[nH][nH]c(=O)c2C(c2ccc(F)cc2)O1 (configuration not stated)	?	?	25.9µM	?	0
CNc1nc(-c2ccc(OC)cc2)c(-c2ccc(OC)cc2)s1	0	0	0	0	0
O=C(N/N=C/c1cc(Cl)cc([N+](=O)[O-])c1O)c1cccc(S(=O)(=O)N2CCOCC2)c1	0	?	?	16µM	0
O=C1CC(c2cccnc2)c2cc3c(cc2N1)OCCO3 (configuration not stated)	0	0	0	0	0
O=S(=O)(Cc1ccccc1)N1CCN(c2nc(-c3cccs3)nc3ccccc23)CC1	?	12.6µM	0	0	-
CC(C)(C)OC(=O)[C@H](Cc1ccccc1)NC(=O)c1[nH]cnc1C(=O)Nc1ccccc1F	18µM	15µM	?	0	?
COc1ccc(C(=O)N2CCC(c3ccncc3)CC2)cc1OC	0	0	-	-	-
Cc1noc(-c2ccc(Cl)cc2)c1C(=O)O/N=C(\N)c1ccc(C(C)(C)C)cc1	?	?	?	?	-66
CCCCNC(=S)Nc1ccc(SC(F)F)cc1	0	?	?	?	-105
O=C(NCCN1CCN(C(=O)c2c(F)cccc2F)CC1)C(=O)Nc1ccc(Cl)cc1	?	?	0	0	0
Oc1cccc(O)c1O	5.96µM	?	-	-	-
CCCN1C(=O)C2(c3ccccc31)c1c(oc3ccccc3c1=O)C(=O)N2CCO (configuration not stated)	0	0	-	-	-
O=C(NC(=S)Nc1ccc(NC(=O)c2cccs2)cc1)c1cc2ccccc2o1	13µM	?	18.4µM	20.6µM	0
COc1cc(NC(=S)NC(=O)CCc2ccccc2)cc(OC)c1	?	?	0	0	0
O=S(=O)(Nc1ccc(-c2ccc(NS(=O)(=O)c3ccccc3)cc2)cc1)c1ccccc1	?	23µM	?	?	0
COc1ccc(/C(N)=N/OC(=O)CSc2ccccc2)cc1	0	0	0	0	-60
COc1ccc(CCNC(=O)COc2ccc(S(=O)(=O)NC3CCCCC3)cc2Cl)cc1OC	23.1µM	16.4µM	0	0	0
C[C@H]1CN=C(Nc2ccccc2)N1CCCC1CCCCC1	?	?	0	0	?
COc1ccc(Br)c(C(=O)Nc2nc3ccccc3[nH]2)c1	0	5.17µM	0	0	0
CN(CCC#N)c1ccc(C=C(C#N)c2cccc(C(F)(F)F)c2)cc1	16.4µM	23.1µM	0	?	0
O=C(CSc1nc2nn(-c3ccccc3)c(=O)c-2c2n1CCCCC2)c1ccc(OC(F)F)cc1	?	0	0	0	?
